Screening data (PubChem BioAssay)
A selection: hits, their analogues and other compounds. The true share with any hit is near 2.7%.
IP6K1 inh = Primary qHTS assay for small molecule inhibitors of Inositol hexaphosphate kinase 1 (IP6K1); AID 1645851, 2021; IP6K1 kinase, ADP-Glo luminescence, 2 h; stronger effect = lower value; 0.81% of 140,000 active; activity change, % (series mostly up to about 58 µM); Inositol hexakisphosphate kinase 1 (Homo sapiens), Q92551; in the data active = activity change below about -25%
Target sequence (Q92551 whole entry, looked up): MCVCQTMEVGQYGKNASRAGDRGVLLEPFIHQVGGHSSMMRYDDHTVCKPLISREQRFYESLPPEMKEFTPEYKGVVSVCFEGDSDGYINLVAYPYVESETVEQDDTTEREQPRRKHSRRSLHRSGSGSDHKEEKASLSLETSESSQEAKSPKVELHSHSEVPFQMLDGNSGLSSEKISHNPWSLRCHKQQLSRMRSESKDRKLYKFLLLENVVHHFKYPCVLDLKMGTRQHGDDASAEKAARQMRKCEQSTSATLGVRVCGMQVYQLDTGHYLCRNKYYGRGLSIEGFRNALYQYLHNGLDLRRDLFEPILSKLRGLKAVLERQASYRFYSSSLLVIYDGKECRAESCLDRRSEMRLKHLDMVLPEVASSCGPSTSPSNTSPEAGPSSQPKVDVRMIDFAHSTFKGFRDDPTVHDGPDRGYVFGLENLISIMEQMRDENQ
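ADP-Glo luminescence measures ADP made by human IP6K1 during a 2 h RT reaction with ATP/IP6 (mix at 1.3 mM/130 uM); top library doses 57.5 and 19.1 uM final.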
KDM5B inh = Primary screen for KDM5B Histone Demethylases FDH-coupled qHTS | AID 1347165, 2019 | 2.6% of 220,000 active | Lysine-specific demethylase 5B (Homo sapiens), Q9UGL1 | KDM5B demethylase, FDH-coupled NADH fluorescence (FDH is formaldehyde dehydrogenase) | Potency, µM (series often up to 57.7 µM), usual class: inhibitors; active = well fitted inhibition curve with a large enough effect; inconclusive = small, poorly fitted or top-dose-only effect; inactive = no such curve, though single readings can be large or run the other way; also: nearly all actives have a fitted effect of over 70% in size
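KDM5BΔAP (200 nM final) in 50 mM HEPES pH 7.5, 0.01% Tween-20 was preincubated 10 min at RT with compound over a concentration range. Substrate mix (H3K4me3 12.5 µM, α-KG 25 µM, Fe²⁺, ascorbate, NAD⁺, FDH) was added, and NADH fluorescence change over 30 min gave dose-response curves.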
Numbers stand for hits; i = inactive; ? = inconclusive; nt = not tested or not shown.

SMILES	IP6K1 inh	KDM5B inh
O=c1cc(-c2cccnc2)oc2c(-c3cccc(F)c3)nccc12	i	?
CC(C)CN1C(=O)c2ccccc2C(C(=O)Nc2ccccn2)C12CCCC2 (configuration not stated)	i	i
Cc1ccc(C(=O)NCCC(=O)NCc2ccco2)cc1	nt	i
CCc1ccc(N2CC(c3noc(-c4ccccc4F)n3)CC2=O)cc1 (configuration not stated)	i	i
COc1ccc(CNC(=O)C2CCN(S(=O)(=O)c3ccc(C)cc3)CC2)cc1	i	i
CN(C)CCNC(=O)C(C)(C)Oc1nn(CC2CCOCC2)c2ccccc12	i	32µM
COc1cccc(-c2cn3c(n2)N(C(=O)C2CCC2)CCC3)c1	i	i
COc1nccnc1NC1CCN(C(=O)Cc2ccccc2F)CC1	i	35µM
COCCOc1cc(-c2noc([C@@H]3CCCN3C3CCN(C)CC3)n2)ccn1	i	i
O=C(c1cc2cc(Br)ccc2oc1=O)N1CCN(S(=O)(=O)c2ccccc2)CC1	nt	i
O=C1NCc2ccccc2CC12CCCN2Cc1ccc2ccccc2n1 (configuration not stated)	i	?
COCCNc1ncnc2onc(-c3ccc(F)cc3)c12	i	i
CC(C)CNC(=O)NC(=O)COC(=O)c1ccc2c(=O)n3c(nc2c1)CCCCCC3	nt	i
Cc1ccc(-c2cc3c(=O)n(CCNC(=O)c4ccc(Cl)cc4)ccn3n2)cc1C	i	14µM
O=C1CCN(CC(O)Cc2ccccc2)c2ccccc2CN1C1CCCC1 (configuration not stated)	i	nt
Cc1cc2c(-c3ccccc3F)nc(-c3c(C)noc3C)cc2[nH]1	i	35µM
CN(C)c1cccc(NC(=O)Cc2c[nH]c3ncc(-c4cccnc4)cc23)c1	i	i
CCOc1ccccc1C(=O)Nc1ccccc1C(C)CC (configuration not stated)	nt	i
CCN(CC)C(=O)c1cc(-c2ccncc2)nc2ccccc12	nt	i
c1ccc(Nc2cc3c(cn2)NCCN(Cc2cccs2)C3)cc1	i	?
CCc1ccc(N2CC(c3noc(-c4ccc(OC)nc4OC)n3)CC2=O)cc1 (configuration not stated)	i	35µM
COc1ccccc1CNC(=O)c1ccc2c(c1)nc(C)n2-c1ccc(Br)cc1	nt	i
O=C(Cn1c(=O)oc2ccccc21)NCC1Cn2cccc2CN1Cc1ccccc1 (configuration not stated)	i	nt
O=C(NCc1ccc(Cl)nc1)c1cccn2nccc12	i	35µM
CC(C)c1ccc(C(=O)N[C@H](C2CCNCC2)C2CC(O)C2)c(=O)n1C (some centres not stated)	i	25µM
SMILES	IP6K1 inh	KDM5B inh
c1cncc(-c2cc3c(cn2)CN(Cc2ccncc2)CCN3)c1	i	?
Cc1ccc(S(=O)(=O)N(C)CC(=O)Nc2ccccc2OC(F)(F)F)cc1	nt	i
COC[C@@H]1OCCN(S(=O)(=O)c2cc(OC)ccc2OC)[C@H]1c1ccccc1	i	nt
O=C(NCC1CCN(c2cc(-c3ccccc3)[nH]n2)CC1)c1ccc[nH]1	i	?
CCNC(=O)Cc1c[nH]c2ncc(-c3ccccc3C)cc12	i	?
CN(C)CCNC(=O)c1ccc2c(c1)C1(CCCN(CC3CC3)C1)CN2C (configuration not stated)	i	35.5µM
COc1cc(OC)cc(-c2nc3ccc(-c4ccc(OC)c(OC)c4OC)cc3o2)c1	i	25µM
Cc1ccc(Nc2nc(N)c(C(=O)c3ccccc3Cl)s2)c(C)c1	nt	i
COc1ccc(C2(C(=O)N[C@@H]3CN(c4ccncn4)C[C@H]3CN(C)C)CC2)cc1	i	i
O=C(OCc1cccc2cccnc12)c1cc2ccccc2[nH]1	nt	i
COc1ccc(-c2cc3nc4c(c(=O)n3[nH]2)CN(C(=O)c2cc(CN3CCOCC3)on2)CC4)cc1	i	8.9µM
COc1ccccc1CNC(=O)c1sc(-c2ccc(OC)c(OC)c2)nc1C	nt	i
CC(C)CC(CNC(=O)c1n[nH]c(=O)c2ccccc12)N1CCOCC1 (configuration not stated)	nt	i
CN(C)c1ncc2c(n1)C(C)(C(=O)NCc1cccc(F)c1)CCC2 (configuration not stated)	i	?
CC(C)C[C@@H]1N[C@H](C(=O)N2CCN(C)CC2)Cc2cn(Cc3nccn3C)c3cccc1c23	i	?
CCn1c(=O)c2ccnn2c2ccc(C(=O)NCc3ccccc3)cc21	i	?
CC(C)NC(=O)N1CCC2(CC1)CN(C(=O)c1ccnc(N)c1)Cc1ccccc1O2	i	79.4µM
O=C(NCc1nnc2cc(-c3nc(C4CC4)no3)ccn12)c1ccncc1	i	28.2µM
CCN(CC)c1nc2c(c(=O)n(C)c(=O)n2C)n1CC(O)COc1ccccc1 (configuration not stated)	nt	i
O=C(CCc1nc2ccccc2s1)NCC1Cn2cccc2CN1Cc1ccccc1 (configuration not stated)	i	25µM
